Results reported in PubChem BioAssay AID430 (Sanford-Burnham Center for Chemical Genomics, 2006).
Screen size: about 63,000 compounds; about 1,100 (1.7%) were called active. No stated cut-off is given here; in the data, active means cytotoxicity above about 50%; inactive means the rest. The sample as a whole holds a higher share of actives than the screen did. Entries with a potency or affinity are not part of this list.

experiment: cytotoxicity in HPDE-C7 cells, cell-based, fluorescence, HTS (AID 430); details: HPDE-C7 pancreatic duct cells viability, at 10 µM, hits give high values;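 further: cells exposed to compound for 48 hours before viability readout; 0% = vehicle and 100% = reference cytotoxic drug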

| SMILES | cytotoxicity |
| --- | --- |
| Cc1nc(Nc2ccncc2)c2oc3ccccc3c2n1 | -28.9% (inactive) |
| CCOC(=O)C1=C(CSc2nc(-c3ccncc3)ccc2C#N)OC(N)=C(C#N)C1c1cccnc1 (stereo not given) | 4% (inactive) |
| CC(C)NC(=O)Cn1c(SCC(=O)N2CCCCCC2)nc2ccccc21 | -7.8% (inactive) |
| O=C(Nc1nnc(-c2ccccc2Cl)o1)c1cccnc1 | 39.4% (inactive) |
| N#Cc1nc(-c2ccc(F)cc2)oc1NCc1ccccc1 | -17.1% (inactive) |
| CCOC(=O)c1cc(C)n(CCc2ccccc2)c1C | -7.6% (inactive) |
| COc1cc(C(=S)N2CCCC2)cc(Cl)c1O | -4% (inactive) |
| COc1cc(NS(=O)(=O)c2ccc(C)cc2)c2ncccc2c1 | 57.2% (active) |
| c1ccc2[nH]c(CN3CCN(c4ncnc5c4oc4ccccc45)CC3)nc2c1 | -2.8% (inactive) |
| Cc1ccc(NC(=O)CSC2=C(C#N)C(c3ccco3)C3=C(CCCC3=O)N2)cc1 (stereo not given) | 3.5% (inactive) |
| O=C(c1ccc(CS(=O)(=O)Cc2ccc(Cl)cc2)o1)N1CCCC1 | 7.7% (inactive) |
| O=C(Nc1ccc(Cl)cc1)Nc1ccccc1C(=O)NCc1ccco1 | 8.1% (inactive) |
| CC1CCCN(S(=O)(=O)c2ccc(C(=O)Nc3nnc(-c4ccccc4Cl)o3)cc2)C1 (stereo not given) | 60.8% (active) |
| COc1cccc2c1C(=O)c1c(O)c3c(c(O)c1C2=O)C[C@@](O)(C(C)=O)C[C@@H]3O[C@H]1C[C@H](N)[C@H](O)[C@H](C)O1 | 108% (active) |
| COc1ccccc1-c1nc2n(n1)C(c1ccc(Cl)cc1)C(C(N)=O)=C(C)N2 (stereo not given) | 5.8% (inactive) |
| COc1ccc2c(c1)Sc1ccccc1N2CCN(C)C | 12.2% (inactive) |
| CN1CCCN(C(c2ccccc2)c2ccc(Cl)cc2)CC1 (stereo not given) | 12.4% (inactive) |
| Cc1cccc(Cc2c(C)nc3nc(SCC(=O)NCc4ccco4)nn3c2C)c1 | 45.8% (inactive) |
| O=C(CN1C(=O)CSc2ccccc21)NCCC1=CCCCC1 | -11% (inactive) |
| COc1ccc(CNC(=O)C2CCCN(S(=O)(=O)c3cnc[nH]3)C2)cc1 (stereo not given) | -4.6% (inactive) |
| CCc1nc(SCC(=O)N2CCN(C(=O)c3ccco3)CC2)c2c3c(sc2n1)CCCC3 | 3% (inactive) |
| CCn1c2ccccc2c2cc(C3C(C#N)=C(N)OC4=C3C(=O)CC(C)(C)C4)ccc21 (stereo not given) | -26.8% (inactive) |
| CCC(=O)Nc1ccc(F)c(Cl)c1 | -11.3% (inactive) |
| COC(=O)Nc1ccc(S(=O)(=O)N2CCCc3ccccc32)cc1 | 56.8% (active) |

| SMILES | cytotoxicity |
| --- | --- |
| C=CCn1c(N)c(C(=O)OC(C)(C)C)c2nc3ccccc3nc21 | 8.7% (inactive) |
| CN1/C(=C/C(=O)c2nc(S(C)(=O)=O)ncc2Cl)C(C)(C)c2ccccc21 | 110% (active) |
| COc1ccccc1C(=O)Nc1ccc2c(c1)nc(CCNC(C)=O)n2C | -7.3% (inactive) |
| CCOC(=O)c1[nH]c(C)c(C(=O)Nc2ccc(C)c(C)c2)c1C | 8.5% (inactive) |
| CCCCNC(=O)c1c(N)n(/N=C/c2cccnc2)c2nc3ccccc3nc12 | 4% (inactive) |
| Cn1c(=O)c2c(nc(N3CCCCC3)n2CCSc2nc3ccccc3o2)n(C)c1=O | -14.5% (inactive) |
| COc1ccc(-n2ncc3c(N4CCN(c5cc(C)ccc5C)CC4)ncnc32)cc1 | 1.5% (inactive) |
| Cc1cc(C)c2nc(NC3=NCN(CCN4CCOCC4)CN3)nc(C)c2c1 | -7.5% (inactive) |
| Cc1cccc(-c2nc(CS(=O)CC(=O)NCCCSC3CCCCC3)c(C)o2)c1 (stereo not given) | 56.1% (active) |
| O=S(=O)(c1cc(C(F)(F)F)ccc1Cl)N1CCCCCC1 | -4% (inactive) |
| Cn1c(C(=O)Nc2ccc3c(c2)OCCO3)cc2c(=O)n(C)c3ccccc3c21 | 60% (active) |
| CCOC(=O)c1c(NC(=O)c2cccs2)sc(C)c1CC | -2.4% (inactive) |
| O=C(NCCc1ccccc1)C1CCCN1C(=O)Nc1ccc(F)cc1 (stereo not given) | -11.3% (inactive) |
| CCC1CCCCN1c1nc(-c2cccc(OC)c2O)nc2ccccc12 (stereo not given) | -2.8% (inactive) |
| CCOC(=O)N1CCN(c2ccc(C(=O)c3ccccc3)cc2F)CC1 | 7% (inactive) |
| CN(C)S(=O)(=O)c1cccc(C(=O)Nc2ccc(Cl)cn2)c1 | -15.5% (inactive) |
| Cn1nccc1C(=O)NCCN1C(=O)OC(C)(C)C1(C)O (stereo not given) | -1.1% (inactive) |
| CCc1ccccc1-n1cnc2cc(C(=O)O)ccc21 | -20.8% (inactive) |
| O=C(O)c1cccc(Cn2cc(Br)cn2)c1 | -12.3% (inactive) |
| COc1cc(OC)cc(C(=O)N2CCC(n3c(C)nc4cc(F)ccc43)CC2)c1 | 3% (inactive) |
| Cc1cc2c(c(=O)n1CCN(C)C)C(c1ccc(Br)cc1)C(C#N)=C(N)O2 (stereo not given) | 73.4% (active) |
| Cc1ccnc(SCC(=O)O)n1 | -31.8% (inactive) |
| CC1CCCCN1C(=O)c1cnn2c(C(F)(F)F)cc(-c3ccco3)nc12 (stereo not given) | -7.7% (inactive) |
| CCOc1ccc(N2C(=O)CC(SC(=NC)Nc3cccc(F)c3)C2=O)cc1 (stereo not given) | -18.7% (inactive) |

| SMILES | cytotoxicity |
| --- | --- |
| CCC(=O)OCCn1c(=O)c2cc3c(=O)n(CCOC(=O)CC)c(=O)c3cc2c1=O | 1.2% (inactive) |
| COc1ccc2cc(CN(Cc3ccco3)Cc3nnnn3C3CCCCC3)c(=O)[nH]c2c1 | 23.1% (inactive) |
| c1ccc(CCn2nnnc2C(c2cccs2)N2CCOCC2)cc1 (stereo not given) | 3.6% (inactive) |
| CCNc1sc(C(=O)c2cccs2)c(N)c1-c1nc2ccccc2s1 | 73.7% (active) |
| CCn1c(COc2cccc(C)c2)nnc1SCC(=O)N1CCCC1 | -3.1% (inactive) |
| Cc1cc(NC(=O)CSc2nnc3c(C)cc4c(C)ccc(C)c4n23)no1 | 64.6% (active) |
| Cc1cnc(NC(=O)CSc2ncc(-c3ccccc3)n2Cc2ccco2)s1 | -1% (inactive) |
| Cc1cc(C(=O)CSc2nnc(-c3ccccc3)n2C)c(C)n1C | 5.7% (inactive) |
| O=c1oc2ccccc2c2c1ncn2-c1ccccc1 | -17.3% (inactive) |
| O=S(=O)(c1ccccc1)C1(S(=O)(=O)c2ccccc2)CCCC1 | -3.4% (inactive) |
| c1ccc2c(c1)Cn1nnnc1-2 | 1.3% (inactive) |
| CCOC(=O)c1c(C)c(C(=O)Nc2ccc(N(C)C)cc2)c(C)n1CC | 54.2% (active) |
| COc1ccc(N2CC(O)=C(c3nc4ccccc4s3)C2=N)cc1 | 5.8% (inactive) |
| COCCN(C(=O)Cc1cccs1)c1nnc(-c2cccnc2)s1 | -0.4% (inactive) |
| O=C(O)C1C(c2ccccc2)C(C(=O)OCCCO)C1c1ccccc1 (stereo not given) | 4.7% (inactive) |
| CCCCCCNC(=O)C(C#N)c1nc2ccccc2nc1N1CCOCC1 (stereo not given) | 20.3% (inactive) |
| N#Cc1nc(-c2ccc(F)cc2)oc1N1CCCC1 | -7.6% (inactive) |
| COc1ccc(CNc2oc(COc3ccccc3)nc2C#N)cc1 | 0.5% (inactive) |
| CC1=C(C(=O)NC(C)c2ccc3c(c2)OCCO3)C2(CCC(C)CC2)OC1=O (stereo not given) | 10.7% (inactive) |
| O=C(c1cc(-c2ccncc2)nc2ccc(Br)cc12)N1CCN(c2ccccn2)CC1 | 12.7% (inactive) |
| CCN(c1ccccc1)S(=O)(=O)c1ccc(C(=O)Nc2nnc(COC)o2)cc1 | 60.9% (active) |
| CCC(C)NC(=O)c1c(N)n(/N=C/c2cccnc2)c2nc3ccccc3nc12 (stereo not given) | 41.4% (inactive) |
| O=C(CCSc1ccccc1)Nc1ccc(S(=O)(=O)N2CCOCC2)cc1 | 1.8% (inactive) |
| CN(C)/C=C1/Sc2ccccc2C1=O | -34.3% (inactive) |

| SMILES | cytotoxicity |
| --- | --- |
| CCCCn1c2nc3ccccc3nc2c2c(=O)n(C(C)CC)cnc21 (stereo not given) | -10.4% (inactive) |
| CC(C)CNC(=O)c1c(N)n(/N=C/c2ccccn2)c2nc3ccccc3nc12 | 14.8% (inactive) |
| Cn1c(=O)c(C(=O)NC2CCCCCCC2)c(O)c2ccccc21 | 9.6% (inactive) |
| O=C(NC1c2ccccc2-c2ccccc21)N1CCOCC1 | 1.5% (inactive) |
| CCCCC(=O)O[C@]1(C(=O)CO)CC[C@H]2[C@@H]3CCC4=CC(=O)CC[C@]4(C)[C@H]3[C@@H](O)C[C@@]21C | 8.3% (inactive) |
| COc1ccc2c(c1)c(C(O)CN1CCN(Cc3ccc4c(c3)OCO4)CC1)c(C)n2C (stereo not given) | 21.3% (inactive) |
| O=C(CSc1nnc(-c2ccccc2Br)o1)N1CCN(C(=O)c2ccco2)CC1 | -13.5% (inactive) |
| C[C@]12CC[C@@H]3c4ccc(O)cc4CC[C@H]3[C@@H]1CC[C@@H]2OC(=O)CCC(=O)O | 4.5% (inactive) |
| O=C(CN(Cc1ccc2c(c1)OCO2)C(=O)c1cnsn1)NC1CCCC1 | 7% (inactive) |
| CC1=CC(C)(C)N(C(=O)c2ccc(F)cc2)c2cc3c(cc21)OCO3 | -5.1% (inactive) |
| O=S(=O)(Nc1nc2ccccc2nc1NCCO)c1cccc(Cl)c1 | 12.5% (inactive) |
| N#Cc1nc(-c2ccc(OCc3ccc(Cl)cc3)cc2)oc1NCc1cccnc1 | 53.4% (active) |
| COC(=O)Cc1cc(=O)n(-c2nc3ccccc3[nH]2)[nH]1 | -3% (inactive) |
| Cc1nc2ccccc2n1-c1ccccc1 | -4% (inactive) |
| Cc1ccc(OCCSc2nnc(NC(=O)c3ccco3)s2)cc1 | 4.3% (inactive) |
| O=C1NC2(CCCC2)N=C1c1ccc(Cl)cc1 | -2.7% (inactive) |
| O=c1[nH]nnc2c1sc1nc(N3CCOCC3)c3c(c12)CCCC3 | 30.8% (inactive) |
| Cc1ccccc1NC(=O)N1CCCC(c2nc(-c3ccc(C(C)C)cc3)no2)C1 (stereo not given) | 33.3% (inactive) |
| Cc1n[nH]c(=O)nc1NCc1ccccc1 | -20.4% (inactive) |
| CS(=O)(=O)c1ccc2nc(NC(=O)Cc3ccccc3)sc2c1 | 0.9% (inactive) |
| Cn1c(=O)c2c(nc(N3CCCCCC3)n2CC(O)COc2ccccc2)n(C)c1=O (stereo not given) | 3.5% (inactive) |
| Cc1cc(=O)n2c3c(sc2n1)C(=O)N(Cc1ccccc1)C3=O | 3.8% (inactive) |
| CCn1c(=O)c(C(=O)Nc2cccnc2)c(O)c2ccccc21 | 15.8% (inactive) |
